These results are taken from PubChem BioAssay AID588850 (Sanford-Burnham Center for Chemical Genomics, 2011).

Several values for one entry are separate records, joined by “and”; a condition that tells them apart may be missing. Identical values can stand only once. In all, about 360,000 compounds went through this assay and about 3,100 (0.86%) were called active. The entries come from a sample that favours actives as a whole. Unmarked numbers belong to inactive results.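 How the source made its calls: active means at least 50% inhibition at 5 µM, scaled per plate between neutral and stimulator controls; inactive means the rest.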

This experiment in a line: inhibitors of PAF-induced NF-kB signaling, primary screen, cell-based, GFP fluorescence, uHTS (AID 588850).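 Further: PAF is a Pseudomonas aeruginosa culture filtrate used as stimulus; plate controls were PAF-stimulated DMSO wells for no effect and unstimulated DMSO wells for full effect.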 The conditions noted are these: KKLEB NF-kB-GFP reporter, GFP fluorescence overnight, at 5 µM, active compounds read high.
As a reminder, the inhibition is the relative decrease from the control value, in per cent. As for `COC(=O)c1scc(C)c1NC(=O)CSc1ccc(Cl)cc1`, the inhibition is -3.3%.
Take `O=C(Nc1nnc(S(=O)(=O)N2CCOCC2)s1)c1cccc(Br)c1`: the inhibition is 13%.
Turning to `CCOC(=O)CSc1nnc(CNC(=O)Cc2ccccc2)n1-c1ccccc1OC`, the inhibition was 1.5%.
For `CCOC(=O)C1=C(CC)Nc2ccccc2N=C1N`, the inhibition is -14.1%.
With `CCOc1ccc(S(=O)(=O)NCCC(=O)NNC(=O)c2ccc(F)cc2)cc1`, the inhibition is 9.6%.
Consider `CC(CN1CCCCC1)OC(=O)c1ccccc1Cl` (centres undefined), for which the inhibition is -7.9%.
As to `CN1CCN(c2cc(=O)n(-c3ccc(Cl)cc3)c(=O)[nH]2)CC1`, the inhibition is 16.6%.
Regarding `CC[C@H]1CN2CCc3cc(OC)c(OC)cc3[C@@H]2C[C@@H]1C[C@H]1NCCc2cc(OC)c(OC)cc21`, the inhibition was 82.5% (active).
Regarding `O=C(CCc1ccccc1Cl)Nc1ccc(S(=O)(=O)Nc2nccs2)cc1`, the inhibition was 8.7%.
On to `CS(=O)(=O)c1cccc(-c2ccc3nncn3c2)c1`, for which the inhibition is 5.2%.
As to `CC(=O)O[C@]1(C(C)=O)CC[C@H]2[C@@H]3C=C(C)C4=CC(=O)CC[C@]4(C)[C@H]3CC[C@@]21C`, the inhibition was 39.9%.
`O=C(c1ccc(Cl)c([N+](=O)[O-])c1)N1CCN(c2ccccc2)CC1`: the inhibition is -1.9%.
The figure for `O=C(Nc1ccc(F)c([N+](=O)[O-])c1)C1CCCO1` (centres undefined) is 4.8%; for `O=C(NCc1ccncc1)c1ccc(NS(=O)(=O)c2cccc([N+](=O)[O-])c2)cc1` it is 8.5%.
With `CC(=O)c1cccc(-c2cnc3c(NC=O)cc(-c4ccc(N5CCN(C)CC5)cc4)cn23)c1`, the inhibition was 22.9%.
With `CN(CC(=O)Nc1ccc(Cl)c(C(F)(F)F)c1)C(=O)CCC(=O)c1ccccc1`, the inhibition was -0.4%.
In the case of `CCC1=C(OC(=O)N(CC)CC)N2C(=O)OC(=NCC3CC3)[C@]2(C)[C@H]2C1=CC[C@H]1C(=O)N(CC(=O)OC)C(=O)[C@H]12`, the inhibition was 7.9%.
With `O=C(Nn1cc(C(=O)N2CCN(c3ccccc3F)CC2)c2ccccc2c1=O)c1cnccn1`, the inhibition was -8.3%.
On to `COC(=O)Cc1c(O)ccn(Cc2cccc(C(F)(F)F)c2)c1=O`, for which the inhibition was -7.8%.
Regarding `C#Cc1cc(N2CCN(C(=O)c3ccoc3)CC2)n2nc(-c3cccc(Cl)c3)cc2n1`, the inhibition is 64.7% (active).
For `O=C(CCl)Nc1ccc(Sc2ccc(NC(=O)CCl)cc2)cc1`, the inhibition was 93.7% (active).
Regarding `O=C(NC(Nc1nc2ccc([N+](=O)[O-])cc2s1)(C(F)(F)F)C(F)(F)F)c1ccccc1`, the inhibition is 74.8% (active).
With `O=C(CSCc1ccccc1)Nc1ccccc1`, the inhibition was -2.5%.
For the molecule `Clc1ccc2nc(CSc3ccccc3)cn2c1`, the inhibition is -13.5%.
In the case of `Cc1ccc(-c2csc(NC(=O)C3=COCCO3)n2)cc1C`, the inhibition is -43.3%.
For the molecule `CC(OC(=O)CNC(=O)c1ccc(Cl)c([N+](=O)[O-])c1)C(=O)NCc1ccco1` (centres undefined), the inhibition is 5.2%.
Regarding `Cc1ccccc1N1C(=O)C(Oc2ccc(Cl)cc2)C1CNCC1CCCO1` (centres undefined), the inhibition was -17.5%.
Consider `CCN(CC)C(=O)N1CCN(C(=O)c2ccc(C)cn2)CC1`, for which the inhibition is 7.5%.
As for `Cc1ccc(C(O)c2ncc(-c3ccccc3F)[nH]2)cc1F` (centres undefined), the inhibition was -1.5%.
With `COC(=O)c1c(C)[nH]c(C(=O)/C=C/c2ccc(Cl)cc2)c1C` the figure was 3.1%.
`O=C(COC(=O)c1ccc(Cl)nc1)NCc1ccc2c(c1)OCO2`: the inhibition was -9.2%.
Regarding `NC(=O)COc1ccccc1C(=O)NC12CC3CC(CC(C3)C1)C2`, the inhibition is 3.5%.
Consider `Cc1ccc(S(=O)(=O)Nc2ccc(F)c(S(=O)(=O)N3CCOCC3)c2)cc1`, for which the inhibition is -4.8%.
Turning to `N#CC1(C#N)C(C(=O)C23CC4CC(CC(C4)C2)C3)C12CCOCC2` (centres undefined), the inhibition is 12.2%.
With `O=C(O)CSCC(=O)Nc1ccc(C(F)(F)F)cc1` the figure was -2.9%.
`COc1ccc(C(CCN(Cc2ccc(OC)c(OC)c2)C(=O)CCl)c2ccccc2)cc1` (centres undefined): the inhibition is 82.6% (active).
With `COc1cc(NC(=O)c2cncc(-c3ccc(C#N)cc3)c2)cc(C(=O)Nc2cccc(C(F)(F)F)c2)c1` the figure was -39% and -21.4%; with `ONC(=Nc1ccc(Cl)cc1)c1ccccc1Cl`, 9.7%.
With `CC1CCc2c(c3ccccc3[nH]c2=O)O1` (centres undefined), the inhibition was 0.4%.
For the molecule `Cc1nc(N2CCN(c3ccccn3)CC2)c2c(C)c(C(=O)Nc3ccc(F)c(Cl)c3)sc2n1`, the inhibition was 36.8%.
For `Cc1nc(N2CCC(C)CC2)c2c(C)c(C(=O)Nc3cc(F)ccc3C)sc2n1`, the inhibition was 27.1%.
For `O=C(Nc1nnc(Cc2ccc(Cl)cc2)s1)c1cccnc1`, the inhibition is 2.8%.
In the case of `O=C(CCS(=O)(=O)Cc1ccccc1F)NCCCN1CCCCC1`, the inhibition is 5%.
As for `CCSc1nsc(NC(=O)Nc2cccc(C(C)=O)c2)n1`, the inhibition is 86.3% (active).
`Cc1ccc(C=O)c([B-](F)(F)F)c1`: the inhibition was -9.8%.
Take `COc1ccccc1CN(C)c1nnnn1-c1ccccc1`: the inhibition was -3.9%.
With `C/C(=N/NC(=O)C1COc2ccccc2O1)c1ccco1` (centres undefined) the figure was 17.3%.
For the molecule `C=CCN1C(=O)C(Cc2ccc(OCC)cc2)SC1=Nc1ccc(C(=O)O)cc1` (centres undefined), the inhibition is 4.1%.
As for `CCOc1ccccc1Oc1cn[nH]c1-c1ccc(OC)cc1O`, the inhibition is 13%.
With `CN1CCCN(C(=O)C2CCCCC2)CC1` the figure was -5.1%; with `Cc1cc(C)n(CC(C)NCc2c(C(=O)N3CCOCC3)nc3c(C)cccn23)n1` (centres undefined), -0.6%.
In the case of `CC(=O)N(CN1C(=O)C2CC=CCC2C1=O)c1cccc(Cl)c1` (centres undefined), the inhibition was -5.3%.
Turning to `Cc1ccc([C@H]2C[C@H](O)[C@@H](n3cc(COC(=O)c4ccccc4)nn3)CN2CC2CCCCC2)cc1`, the inhibition was 58.5% (active).
On to `O=C(Nc1cccc2ccccc12)NC1CC1`, for which the inhibition was -3.5%.
With `CC(C)(C)C(=O)CCN1C(=O)C2(OCCO2)c2ccccc21`, the inhibition was -2.6%.
On to `COc1ccc(OC)c(C2N(c3ccccn3)C(=O)C3CCCN32)c1` (centres undefined), for which the inhibition was -3.8%.
Regarding `CCOC(=O)/C(=C\c1ccc([N+](=O)[O-])cc1)C(=O)c1cc(C(C)=O)c(Nc2ccccc2)s1`, the inhibition was 18.8%.
The figure for `O=c1ccc2c(-c3ccccc3S(=O)(=O)O)c3ccc(O)c(O)c3oc-2c1O` is 22%; for `COc1ccc(NC(=O)CSCc2ccc([N+](=O)[O-])cc2)cc1OC` it is 2.8%; for `Cc1ccc(S(=O)(=O)N2C3C=CC(C3)C2C(=O)O)cc1` (centres undefined) it is 1.4%.
Consider `O=C1C=C(NS(=O)(=O)c2ccccc2)C(=O)c2ccccc21`, for which the inhibition is 72% (active).
Regarding `COc1ccc(CCNC(=O)CN(c2ccccc2)S(C)(=O)=O)cc1OC`, the inhibition is -0.3%.
Turning to `CC(C)CCNC(=O)c1[nH]c(C(F)(F)F)nc1-c1ccccc1`, the inhibition was -2.1%.
For the molecule `COc1ccccc1-n1nnnc1S(=O)(=O)Cc1ccc(Cl)cc1`, the inhibition is 85.9% (active).
Take `CCCN(c1ccc(C(C)C)cc1)S(=O)(=O)c1c(C)[nH]c(=O)[nH]c1=O`: the inhibition was -4.9%.
As to `CN1OC[C@@H]2CN(C(=O)c3ccc(-c4ccccc4)cc3)[C@H](c3ccc(-c4cccc(F)c4)cc3)C[C@@H]21`, the inhibition is -13%.
Turning to `COc1cc(OC)cc(C(=O)N[C@H](C(=O)OCC(=O)NC(C)c2ccccc2)C(C)C)c1` (some centres undefined), the inhibition was 21.2%.
On to `Cc1oc2c(F)c(F)c(F)c(F)c2c1S(=O)(=O)Nc1cccc(C(F)(F)F)c1`, for which the inhibition was 50.4% (active).
As to `OCCNc1nc(Nc2ccc(Cl)c(Cl)c2)nc2ccccc12`, the inhibition is 87.5% (active).
With `Cc1nn(-c2ccccc2)c(C)c1/C=N/NC(=O)CSc1nc2ccccc2c(=O)n1-c1ccccc1` the figure was 23.3%; with `COC(=O)CNC(=O)C(CCSC)NC(C)=O` (centres undefined), -2.1%.
Take `O=C(Nc1ccc2c(c1)OCO2)C1CC(c2c(F)cccc2Cl)=NO1` (centres undefined): the inhibition is 13.8%.
Turning to `O=S(=O)(Nc1ccc(O)c2ccccc12)c1ccc(OC(F)(F)F)cc1`, the inhibition was 96% (active).
As for `COc1ccc(NC(=O)c2cc(-c3cc(OC)c(OC)c(OC)c3)nc3ccccc23)c(OC)c1`, the inhibition is 60.9% (active).
Turning to `C#CCN(C[C@@H]1[C@@H](OC(=O)NC2CC2)[C@@H](OC(=O)NC2CC2)Cn2c(=O)ccc(=O)n21)S(=O)(=O)c1ccc(C)cc1`, the inhibition was 53.2% (active).
With `Cc1ccc(NC(=S)Nc2ncccc2C)c(C)c1`, the inhibition was -2.7%.
Turning to `CC(=O)Nc1ccc(SCC(=O)NC(=O)c2ccc(Cl)cc2)cc1`, the inhibition was -19.2%.
Turning to `C=C(C)C(=O)O[C@H]1C/C(C)=C\C(=O)/C=C(\C)[C@H](O)[C@@H]2OC(=O)C(=C)[C@@H]21`, the inhibition was 74.1% (active).
For the molecule `Cc1ccc(CC(=O)Nc2ccc(OC(F)F)c(Cl)c2)cc1C`, the inhibition is 2.1%.
The figure for `C=CCSc1nsc(NC(=O)Nc2cccc(C(C)=O)c2)n1` is 86.3% (active); for `CCOC(=O)c1cc(C(=O)Nc2ccc(S(=O)(=O)Nc3ccc(OC)cc3)cc2)nn1C` it is -4.7%.
Consider `CCOc1ccc2[nH]c(=O)c(CN(CCCO)S(=O)(=O)c3ccc(F)cc3)cc2c1`, for which the inhibition was 2.3%.
With `Cc1ccc2occ(/C=N/NC(=O)c3ccccc3C)c(=O)c2c1` the figure was 71% (active).
Regarding `CCN(CC)CCCNC(=O)c1cn(C)c2ccc(S(=O)(=O)N(C)C3CCCCC3)cc2c1=O`, the inhibition is 9.2%.
For `O=C1C(Cl)=C(Oc2ccccc2)C(=O)c2ccccc21`, the inhibition is 59.1% (active).
The figure for `Cc1cc(=O)c2ccc(NC(=O)c3ccccc3)cc2[nH]1` is 3.1%.
In the case of `CC(=O)N1CCN(CC(=O)Nc2ccc(SC(F)F)cc2)CC1`, the inhibition is 5.2%.
In the case of `CC(C)OC(=O)c1sc2nc3c(cc2c1N)C(=O)CCC3`, the inhibition was -15%.
Regarding `CC12CCC(=O)C=C1CCC1C2C(O)CC2(C)C1CCC2(O)C(O)CO` (centres undefined), the inhibition is 24.8%.
